Counter-ions that a name gives are not always drawn.
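Note: High-content confocal imaging of branched-DNA amplified FISH in 384-well plates, Hoechst-defined nuclei, score is well value minus plate DMSO median over DMSO robust SD, four wells per compound.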

The experiment relates to HeLa. Kind of experiment: MALAT1 nuclear FISH intensity, robust Z-score vs DMSO; higher = more nuclear MALAT1 lncRNA, active = -3 or less. Particulars: 10 µM; 6 h.
For `CCC(C)SSc1ncc[nH]1` (stereo unspecified), the “MALAT1 nuclear FISH intensity” value was -0.901 (inactive).

On to `CN1CCC[C@H]1c1cccnc1` [Nicotine], for which the “MALAT1 nuclear FISH intensity” value was -0.854 (inactive).

For the molecule `Cc1oncc1C(=O)Nc1ccc(C(F)(F)F)cc1` [Leflunomide], the “MALAT1 nuclear FISH intensity” value is -0.325 (inactive).

As to `CO/N=C(\C(=O)N[C@@H]1C(=O)N2C(C(=O)OCOC(=O)C(C)(C)C)=C(/C=C\c3scnc3C)CS[C@H]12)c1csc(N)n1` [Cefditoren Pivoxil], the “MALAT1 nuclear FISH intensity” value is -1.11 (inactive).

In the case of `Cn1cc(C2=C(c3cn(CCCSC(=N)N)c4ccccc34)C(=O)NC2=O)c2ccccc21` [Ro 31-8220 methanesulfonate salt], the “MALAT1 nuclear FISH intensity” value is -2.38 (inactive).

Take `O=C1CCC(N2C(=O)c3ccccc3C2=O)C(=O)N1` (stereo unspecified) [Thalidomide]: the “MALAT1 nuclear FISH intensity” value was -1.01 (inactive).

Consider `O=C(NCc1ncc(C(F)(F)F)cc1Cl)c1c(Cl)cccc1Cl` [Fluopicolide], for which the “MALAT1 nuclear FISH intensity” value is -0.978 (inactive).

On to `CC(=O)NCCc1c(Cc2ccccc2)[nH]c2ccccc12` [Luzindole], for which the “MALAT1 nuclear FISH intensity” value was -0.745 (inactive).

`CC(=O)O[C@H]1C(=O)[C@@]2(C)[C@H]([C@H](OC(=O)c3ccccc3)[C@]3(O)C[C@H](OC(=O)[C@H](O)[C@@H](NC(=O)c4ccccc4)c4ccccc4)C(C)=C1C3(C)C)[C@]1(OC(C)=O)CO[C@@H]1C[C@@H]2O` [Taxol = Paclitaxel]: the “MALAT1 nuclear FISH intensity” value is -0.638 (inactive).

Turning to `[Cl-].[Li+]` [Lithium Chloride], the “MALAT1 nuclear FISH intensity” value is -0.866 (inactive).

Turning to `Clc1ccc(COC(Cn2ccnc2)c2ccc(Cl)cc2Cl)c(Cl)c1` (stereo unspecified) [Miconazole], the “MALAT1 nuclear FISH intensity” value was -0.412 (inactive).

These data come from the supplement of paper PMC9844399.
